Experiment [1] in a line: Nuclear factor erythroid 2-related factor 2/antioxidant responsive element (Nrf2/ARE) small molecule agonists: qHTS cell viability counter screen in human keratinocytes (AID 1919968; active means well fitted curve in the direction sought with a large enough effect in the repeat runs; an effect the other way counts as inactive or inconclusive; further: nearly all actives have a fitted effect of over 55% in size; further: potency means the concentration at half of the fitted maximal effect). The gist of the method: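 Cells of the KeratinoSens line were plated at 1,500 per well and left for 5 h before compound transfer from DMSO stocks. After a 23 h incubation (37 C, 5% CO2), CellTiter-Fluor was added. Signal was taken as fluorescence intensity 1 h later.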
For orientation: qHTS replaces the single test concentration by a dilution series.

Experiment [2] has as its target Gonadotropin-releasing hormone receptor (Homo sapiens) (UniProt P30968). Put plainly: Human gonadotropin-releasing hormone receptor (GnRHR) small molecule agonists, calcium flux assay in GnRHR-HEK293 cells (AID 1920063). Further: nearly all actives have a fitted effect of over 35% in size. The gist of the method: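 Compounds dissolved in DMSO are pin-transferred onto dye-loaded GnRHR-HEK293 cells, which were seeded 18 h before at 37 C/5% CO2. Calcium signal is read as fluorescence intensity at 1 s intervals for 3 min.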
For orientation: Calcium flux is commonly read through the fluorescence of an indicator in the cells.

Experiment [3] deals with KiSS-1 receptor (Homo sapiens) (UniProt Q969F8). Kind of experiment: Human kisspeptin (KISS1R) small molecule agonists, calcium flux assay in KISS1R-HEK293 cells (AID 1920064; active means well fitted curve in the direction sought with a large enough effect in the repeat runs; an effect the other way counts as inactive or inconclusive). In a few lines: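 Cell line: HEK293, stable human KISS1R. Dye loading 1 h at 37 C after 18 h culture. Read: kinetic fluorescence, 480/540 nm, 3 min at 1 s intervals.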
Experiment [4] is described as follows: G protein-coupled receptor (GPCR) small molecule agonists, calcium flux assay: HEK293 wild type cell line counter screen (AID 1920065). In a few lines:
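Tox21 10K compounds, 15 concentrations each in triplicate, pin-transferred in DMSO onto dye-loaded cells; kinetic read at 480/540 nm for 3 min, 1 s intervals.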

A short description of experiment [5]: p53 small molecule agonists, cell-based qHTS assay with human liver microsomes (AID 1963577). The gist of the method:
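p53RE-bla reporter cells were pre-incubated 5 h at 37 C, then treated with compounds plus human liver microsomes (0.5 mg/mL final) and NADPH (0.5 mg/mL final) for 16 h at 37 C. Beta-lactamase activity was read by LiveBLAzer fluorescence after 2 h at room temperature.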

A short description of experiment [6]: p53 small molecule agonists, cell-based qHTS assay with rat liver microsomes (AID 1963578). The gist of the method:
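p53RE-bla cells were exposed to compounds together with rat liver microsomes (0.5 mg/mL final) and NADPH (0.5 mg/mL final) for 16 h at 37 C, then read by LiveBLAzer beta-lactamase fluorescence after 2 h at room temperature.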

A short description of experiment [7]: p53 small molecule agonists, cell-based qHTS assay with human liver microsomes: qHTS cell viability counter screen (AID 1963579). Further: nearly all actives have a fitted effect of over 45% in size. In a few lines:
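p53RE-bla cells (4,000/well) were pre-incubated 5 h at 37 C, then given compounds in DMSO plus human liver microsomes (0.5 mg/mL final) and NADPH (0.5 mg/mL final) for 16 h at 37 C. Viability was read by CellTiter-Glo luminescence.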

Experiment [8] can be described thus: p53 small molecule agonists, cell-based qHTS assay with rat liver microsomes: qHTS cell viability counter screen (AID 1963580). Further: nearly all actives have a fitted effect of over 45% in size. The gist of the method:
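Luminescent ATP readout (CellTiter-Glo, 30 min at room temperature) reports viability of p53RE-bla HCT-116 cells after 16 h at 37 C with test compounds under metabolic activation by rat liver microsomes and NADPH at 0.5 mg/mL final each.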

Experiment [9] is described as follows: p53 small molecule agonists, cell-based qHTS assay (AID 1963582; active means well fitted activation curve with a large enough effect in the signal ratio in the repeat runs, not every such curve was filed as active; the % refers to the signal ratio). The gist of the method: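 16 h compound exposure (37 C) of p53 response element–bla cells, preceded by 5 h recovery at 37 C/5% CO2; read-out via LiveBLAzer B/G FRET substrate, 2 h RT, fluorescence intensity.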
The target in experiment [10] is 5-hydroxytryptamine receptor 2A (Homo sapiens) (UniProt P28223). Kind of experiment: 5-hydroxytryptamine receptor 2A (HTR2A) small molecule antagonists, cell-based qHTS assay (AID 1963586). Further: nearly all actives have a fitted effect of over 45% in size. The gist of the method:
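CHO cells stably expressing human HTR2A were plated for 18 h at 37 C, then loaded with calcium dye for 1 h. Compounds were preincubated 5 min at room temperature before DOI (4 nM solution) was added. Kinetic fluorescence was read for 3 min.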

Experiment [11] shares this target. Put plainly: 5-hydroxytryptamine receptor 2A (HTR2A) small molecule agonists, cell-based qHTS assay (AID 1963587). Further: nearly all actives have a fitted effect of over 30% in size. In a few lines: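 HTR2A-CHO cells, plated 18 h at 37 C/5% CO2, dye-loaded 1 h at 37 C; compounds in DMSO added by pin tool (agonist mode). Intracellular calcium flux read as kinetic fluorescence on FDSS over 2 min at 1 s intervals.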
Experiment [12] deals with Muscarinic acetylcholine receptor M1 (Homo sapiens) (UniProt P11229). Kind of experiment: Cholinergic receptor muscarinic 1 (CHRM1) small molecule antagonists, cell-based qHTS assay (AID 1963588). Further: nearly all actives have a fitted effect of over 40% in size. In a few lines:
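Compounds were tested at 15 concentrations in three independent runs. Dye-loaded CHRM1-CHO cells were exposed 5 min at room temperature before stimulation by acetylcholine added at 50nM. Intracellular calcium was read kinetically on FDSS for 3 min.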

Experiment [13] shares this target. Put plainly: Cholinergic receptor muscarinic 1 (CHRM1) small molecule agonists, cell-based qHTS assay (AID 1963589). Further: nearly all actives have a fitted effect of over 35% in size. In a few lines: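 Homogeneous fluorescence calcium flux, agonist mode. Human M1-expressing CHO cells; compound dosed at 15 concentrations, three independent runs; signal sampled every 1 sec.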
Experiment [14] can be described thus: cAMP Responsive Elements (CRE) small molecule agonists, cell-based qHTS assay (AID 1963590). The gist of the method: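 HEK 293T cells stably bearing CRE-bla were plated at 2,000 cells per well and rested 18 h. Compounds, positive controls or DMSO were added for 3 h at 37 C. LiveBLAzer B/G substrate was then loaded for 2 h at room temperature.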
Experiment [15] is described as follows: cAMP Responsive Elements (CRE) small molecule antagonists, cell-based qHTS assay (AID 1963591; active means well fitted inhibition curve with a large enough effect in the signal ratio in the repeat runs, not every such curve was filed as active; the % refers to the signal ratio). The gist of the method:
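First, CRE-bla HEK293T cells settled 18 h at 37 C. Next, compound and 0.25 uM final NKH477 were applied for 3 h. Last, LiveBLAzer B/G substrate was loaded for 2 h at room temperature.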

Experiment [16] concerns the target Beta-2 adrenergic receptor (Homo sapiens) (UniProt P07550). Kind of experiment: Adrenergic beta2 receptor (ADRB2) small molecule antagonists, cell-based qHTS assay (AID 1963592). Further: series mostly up to about 92 µM; nearly all actives have a fitted effect of over 50% in size. In a few lines: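 Assay format: CHO-ADRB2 cells, 18-20hr seeding at 37C/5% CO2, then compound plus 1nM isoproterenol agonist mix for 0.5hr RT. Homogeneous time-resolved fluorescence cAMP detection after 1hr, expressed as 665/615 nm ratio.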

Experiment [17] has as its target D(2) dopamine receptor (Homo sapiens) (UniProt P14416). Kind of experiment: Dopamine D2 receptor (DRD2) small molecule antagonists, cell-based qHTS assay (AID 1963595; active means well fitted inhibition curve with a large enough effect in the signal ratio in the repeat runs, with a control signal flat; the % refers to the signal ratio). The gist of the method: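 DRD2-HEK293; 0.1 mM Ro20-1724; cpd 10 min RT; NKH477 200 nM + quinpirole 12 nM, 30 min RT; HTRF cAMP (cAMP-d2/anti-cAMP cryptate), 665/620 nm ratio after 1 h.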
Experiment [18] is described as follows: p53 small molecule agonists, cell-based qHTS assay: qHTS cell viability counter screen (AID 1963581). Further: nearly all actives have a fitted effect of over 45% in size. In a few lines:
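ATP content measured by luminescence in HCT-116 p53RE-bla cells treated 16 h at 37 C, same wells as the reporter screen.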

The target in experiment [19] is D(2) dopamine receptor (Homo sapiens) (UniProt P14416). Kind of experiment: Dopamine D2 receptor (DRD2) small molecule agonists, cell-based qHTS assay (AID 1963594). Further: nearly all actives have a fitted effect of over 35% in size. In a few lines:
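HEK293 cells stably expressing DRD2 were cultured 24 h at 37 C, then given Ro20-1724 (0.1 mM final) and compounds for 10 min at room temperature. NKH477 (200nM) was then added for 30 min. cAMP was read by HTRF.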

A number with no mark means an inactive call. Records with an inconclusive call do not appear. The source made the active and inactive calls. Unless noted, the call rests on the fitted dose curve.
On the % scale 0 is the no-effect control and ±100 the full control effect.

Sequence of Muscarinic acetylcholine receptor M1 (Homo sapiens) (P11229 whole entry, looked up): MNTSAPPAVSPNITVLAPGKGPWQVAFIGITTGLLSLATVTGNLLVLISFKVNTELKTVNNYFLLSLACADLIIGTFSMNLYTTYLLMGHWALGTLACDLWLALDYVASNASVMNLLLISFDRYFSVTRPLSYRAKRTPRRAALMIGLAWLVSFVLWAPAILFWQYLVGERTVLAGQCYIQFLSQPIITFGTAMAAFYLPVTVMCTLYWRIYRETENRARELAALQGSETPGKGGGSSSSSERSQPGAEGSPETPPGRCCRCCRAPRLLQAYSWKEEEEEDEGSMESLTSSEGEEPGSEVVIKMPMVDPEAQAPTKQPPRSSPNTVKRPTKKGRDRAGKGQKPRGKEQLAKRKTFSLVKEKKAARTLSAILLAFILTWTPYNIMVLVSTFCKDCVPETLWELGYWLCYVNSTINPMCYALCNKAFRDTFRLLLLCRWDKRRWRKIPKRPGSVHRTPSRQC
Sequence of Gonadotropin-releasing hormone receptor (Homo sapiens) (P30968 whole entry, looked up): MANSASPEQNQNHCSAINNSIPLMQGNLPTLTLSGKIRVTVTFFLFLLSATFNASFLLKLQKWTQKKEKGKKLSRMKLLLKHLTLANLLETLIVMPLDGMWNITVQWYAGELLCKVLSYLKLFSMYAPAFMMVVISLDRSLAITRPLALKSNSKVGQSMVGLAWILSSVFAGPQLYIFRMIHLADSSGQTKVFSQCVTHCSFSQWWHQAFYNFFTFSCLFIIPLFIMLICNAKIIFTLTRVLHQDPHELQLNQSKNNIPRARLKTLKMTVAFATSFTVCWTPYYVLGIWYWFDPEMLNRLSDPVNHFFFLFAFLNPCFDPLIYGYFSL
Sequence of 5-hydroxytryptamine receptor 2A (Homo sapiens) (P28223 whole entry, looked up): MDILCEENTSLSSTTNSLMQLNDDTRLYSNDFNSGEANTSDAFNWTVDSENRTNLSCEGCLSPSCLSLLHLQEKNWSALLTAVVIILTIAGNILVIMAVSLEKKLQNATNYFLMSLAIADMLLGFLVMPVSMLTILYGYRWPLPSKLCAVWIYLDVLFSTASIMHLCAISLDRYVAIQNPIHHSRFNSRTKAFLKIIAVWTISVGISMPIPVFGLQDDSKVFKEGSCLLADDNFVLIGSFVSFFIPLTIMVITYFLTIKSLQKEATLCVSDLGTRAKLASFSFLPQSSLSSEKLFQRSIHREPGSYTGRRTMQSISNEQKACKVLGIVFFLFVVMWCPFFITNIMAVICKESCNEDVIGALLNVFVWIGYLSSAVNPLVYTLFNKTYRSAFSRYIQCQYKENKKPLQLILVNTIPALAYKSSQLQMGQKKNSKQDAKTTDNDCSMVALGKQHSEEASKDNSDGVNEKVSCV
Sequence of KiSS-1 receptor (Homo sapiens) (Q969F8 whole entry, looked up): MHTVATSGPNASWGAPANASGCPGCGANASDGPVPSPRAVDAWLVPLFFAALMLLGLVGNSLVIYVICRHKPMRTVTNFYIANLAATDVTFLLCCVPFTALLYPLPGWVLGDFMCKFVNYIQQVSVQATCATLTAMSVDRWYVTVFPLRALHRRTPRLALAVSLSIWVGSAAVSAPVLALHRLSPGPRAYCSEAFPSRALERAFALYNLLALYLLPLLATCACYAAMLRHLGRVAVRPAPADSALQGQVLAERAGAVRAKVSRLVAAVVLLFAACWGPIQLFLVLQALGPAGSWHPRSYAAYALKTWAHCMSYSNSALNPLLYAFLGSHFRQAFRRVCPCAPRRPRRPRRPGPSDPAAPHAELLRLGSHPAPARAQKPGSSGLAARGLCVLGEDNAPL
Sequence of Beta-2 adrenergic receptor (Homo sapiens) (P07550 whole entry, looked up): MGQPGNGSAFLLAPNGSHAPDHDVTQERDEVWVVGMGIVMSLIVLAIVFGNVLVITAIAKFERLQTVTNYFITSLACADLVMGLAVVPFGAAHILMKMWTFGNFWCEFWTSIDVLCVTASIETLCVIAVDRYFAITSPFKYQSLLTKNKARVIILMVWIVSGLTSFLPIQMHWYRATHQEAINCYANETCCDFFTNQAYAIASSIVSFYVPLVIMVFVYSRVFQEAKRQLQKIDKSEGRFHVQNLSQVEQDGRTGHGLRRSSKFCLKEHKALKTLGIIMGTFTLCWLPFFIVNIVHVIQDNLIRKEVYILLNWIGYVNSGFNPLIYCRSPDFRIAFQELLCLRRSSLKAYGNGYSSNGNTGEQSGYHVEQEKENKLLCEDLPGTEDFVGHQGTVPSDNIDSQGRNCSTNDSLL
Sequence of D(2) dopamine receptor (Homo sapiens) (P14416 whole entry, looked up): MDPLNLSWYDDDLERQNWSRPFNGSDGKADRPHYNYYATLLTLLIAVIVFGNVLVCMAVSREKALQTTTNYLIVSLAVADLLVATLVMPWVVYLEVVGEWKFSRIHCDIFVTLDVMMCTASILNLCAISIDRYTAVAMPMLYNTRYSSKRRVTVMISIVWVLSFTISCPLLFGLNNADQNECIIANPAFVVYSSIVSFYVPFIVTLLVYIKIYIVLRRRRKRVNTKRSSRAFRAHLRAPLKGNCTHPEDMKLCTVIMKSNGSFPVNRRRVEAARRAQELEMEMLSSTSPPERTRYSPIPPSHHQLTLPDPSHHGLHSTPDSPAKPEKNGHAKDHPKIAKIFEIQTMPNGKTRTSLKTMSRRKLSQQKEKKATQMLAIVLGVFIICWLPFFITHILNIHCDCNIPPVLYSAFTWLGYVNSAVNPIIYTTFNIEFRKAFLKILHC

With `CC1=C(C(=O)O)N2C(=O)[C@@H](N)[C@H]2SC1`, the activity change, negative = cytotoxicity in experiment [1] is 0.0817% [at 19 µM]; in [7] it was 0.455% [at 13.5 µM]; in experiment [8], 4.3e-05% [at 13.5 µM]. Further, in [2], the activity change was 0.673% [at 11.8 µM, active compounds read high]. For the same compound, the activation in [3] was 0.11% [at 15.8 µM]; in experiment [4] it was -0.375% [at 11.8 µM]; in experiment [5], -0.214% [at 13.5 µM]; in [6], -0.0529% [at 13.6 µM]; in experiment [9], 0.428% [at 13.5 µM]; in experiment [11] it was 1.93% [at 15.9 µM]. Also, the activation in experiment [13] was 0% [at 15.8 µM]; in experiment [14], -0.165% [at 19 µM]. Further, the activity, negative = inhibition was 25.1% [at 12.7 µM] in experiment [10] and -6.26% [at 12.6 µM] in [12]. Besides, the results for the activity change, negative = inhibition in [15], in experiment [16] and in experiment [17] were -4.67% [at 18.9 µM], 2.77% [at 19 µM] and -2.19% [at 18.9 µM], respectively.
In the case of `FC(F)C(F)(F)OCC(Cn1cncn1)c1ccc(Cl)cc1Cl` (stereo not drawn), the Potency entry in experiment [1], in experiment [2], in experiment [3], in experiment [4], in experiment [5] and in experiment [6] was “inactive” in each case. Moreover, the Potency result in experiment [8], in experiment [18], in experiment [9], in [10], in experiment [11] and in experiment [12] was “inactive” each time. Moreover, the Potency entry in [13], in [16] and in experiment [19] was “inactive” each time.
Turning to `CCS(=O)(=O)C(C)(C)S(=O)(=O)CC`, the Potency result in experiment [1], in experiment [2], in experiment [3], in experiment [4], in [5] and in experiment [6] was “inactive” in each case. The Potency entry in [7], in experiment [8], in experiment [18], in [9], in experiment [10] and in experiment [11] was “inactive” in each case. Besides, the Potency entry in [13], in experiment [14], in experiment [15], in [16] and in experiment [17] was “inactive” throughout.
As for `O=c1c(C2CC(c3ccc(-c4ccc(Br)cc4)cc3)Cc3ccccc32)c(O)sc2ccccc12` (stereo not drawn), the Potency in experiment [1] is 29.8 µM (active). Moreover, the Potency entry in experiment [2], in experiment [3], in experiment [4], in experiment [5], in [6] and in experiment [7] was “inactive” in each case. Moreover, the Potency entry in [8], in experiment [9], in [10], in experiment [11], in [13] and in experiment [16] was “inactive” throughout. The Potency entry in experiment [19] and in [17] was “inactive” each time.
`C=CC(C)(CCC=C(C)C)OC(=O)c1ccccc1N` (stereo not drawn): the Potency entry in [1], in experiment [2], in experiment [3], in experiment [4], in experiment [5] and in experiment [6] was “inactive” in each case. Further, the Potency entry in [7], in experiment [8], in experiment [18], in [9], in experiment [11] and in [12] was “inactive” throughout. The Potency entry in experiment [13], in [14], in [15], in [16] and in experiment [17] was “inactive” each time.
In the case of `O=C1c2ccccc2C(=O)c2ccccc21`, the activity change, negative = cytotoxicity in experiment [1] is 8.6% [at 19 µM]; in [7] it was 2.91% [at 13.5 µM]; in experiment [8], 1.32% [at 13.5 µM]; in experiment [18], 5.09% [at 13.5 µM]. The activity change in [2] was -0.0358% [at 11.8 µM, active compounds read high]. Further, the activation in experiment [3] is 8.4% [at 15.8 µM]; in experiment [4] it was 0.614% [at 11.8 µM]; in experiment [5], 1.15% [at 13.5 µM]; in experiment [6], -4.38% [at 13.6 µM]; in experiment [9] it was -1.94% [at 13.5 µM]; in experiment [14], -2.22% [at 19 µM]. For the same compound, the activation in experiment [19] was -2.1% [at 19 µM]. Moreover, the activity, negative = inhibition in experiment [12] is 2.2% [at 12.6 µM]. The results for the activity change, negative = inhibition in experiment [15] and in experiment [17] were -5.21% [at 18.9 µM] and -1.46% [at 18.9 µM], respectively.
With `Clc1ccc(CO/N=C(\Cn2ccnc2)c2ccc(Cl)cc2Cl)c(Cl)c1`, the Potency in experiment [1] was 23.7 µM (active). Besides, the Potency result in experiment [2], in [3], in experiment [4], in [5], in experiment [6] and in experiment [7] was “inactive” in each case. Besides, the Potency entry in [14] and in experiment [19] was “inactive” in each case.
Take `C[C@]12CC[C@@H](O)C[C@@H]1CC[C@@H]1[C@@H]2CC[C@]2(C)C(=O)CC[C@@H]12`: the Potency entry in experiment [1], in experiment [2], in experiment [3], in experiment [4], in [5] and in experiment [6] was “inactive” throughout. In addition, the Potency result in experiment [7], in [8], in experiment [14], in experiment [15], in [16] and in experiment [19] was “inactive” each time. In addition, the Potency result in [17] is “inactive”.

The values are drawn from PubChem BioAssay (Tox21).
